Assay outcomes: PubChem, National Center for Advancing Translational Sciences (NCATS)
A selection: hits, their analogues and other compounds. The true share with any hit is near 11%.
RORg inh: ROR gamma (mouse) transcription inhibition; 310,000 tested, 5.4% active; P51450; AID 2551; Potency, µM (highest dose often 53.6 µM), for the others: at the highest dose activity change, negative = inhibition, most hits filed as inhibitors; Drosophila S2 Gal4-RORgamma UAS-luciferase reporter, 20 h; also: potency is read from the fitted curve at half-maximal effect; % is scaled to controls: 0 for no effect and ±100 for the full control effect; nearly all actives have a fitted effect of over 60% in size
Target sequence (P51450 whole entry, looked up, the tested form may be a part): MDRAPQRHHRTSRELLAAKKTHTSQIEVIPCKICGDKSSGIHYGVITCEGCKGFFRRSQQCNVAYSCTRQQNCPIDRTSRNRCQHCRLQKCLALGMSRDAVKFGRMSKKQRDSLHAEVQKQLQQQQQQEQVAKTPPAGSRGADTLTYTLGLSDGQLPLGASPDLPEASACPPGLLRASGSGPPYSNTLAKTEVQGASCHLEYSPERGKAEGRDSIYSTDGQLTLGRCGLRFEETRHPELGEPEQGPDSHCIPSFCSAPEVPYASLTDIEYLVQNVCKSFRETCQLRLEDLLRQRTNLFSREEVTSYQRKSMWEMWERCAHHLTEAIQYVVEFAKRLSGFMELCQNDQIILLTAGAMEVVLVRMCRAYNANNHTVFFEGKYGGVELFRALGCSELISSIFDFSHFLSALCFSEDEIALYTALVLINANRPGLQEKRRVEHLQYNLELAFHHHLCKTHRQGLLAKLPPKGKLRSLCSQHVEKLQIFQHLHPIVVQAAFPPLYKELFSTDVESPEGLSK
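Read-out: Photinus luciferase luminescence; inhibitors lower reporter signal. Insect Schneider cells with Gal4-ROR gamma fusion under metallothionein promoter, UAS reporter; 700 uM final copper sulfate induction, 20 hr, ambient temperature.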
SW480 rerep: induces DNA re-replication in SW480 colon adenocarcinoma cells; Potency, µM (highest dose often 46.1 µM), without a hit: at the top dose re-replication activation, actives largely listed as activators; 340,000 tested, 1.8% active; SW480 DNA re-replication, Hoechst DNA content imaging, 48 h; also: potency is read from the fitted curve at half-maximal effect; % of control where 0% means no effect; nearly all actives have a fitted effect of over 55% in size
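Readout is total intensity of Hoechst-stained nuclei, excited at 405 nm and collected at 500-530 nm. Compound treatment lasted 48 hr at 37 C in 5% CO2 before staining.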
MCF10A rerep: DNA re-replication induction in MCF 10a cells; MCF 10A DNA re-replication, Hoechst nuclear intensity, 48 h; Potency, µM (highest dose often 46.1 µM), for the others: at the highest dose activity, positive = re-replication, most hits filed as activators; 350,000 tested, 2.9% active; also: potency is read from the fitted curve at half-maximal effect; % of control where 0% means no effect; nearly all actives have a fitted effect of over 50% in size
Gal4-VP16 FLuc: counter-screen for ROR gamma inhibitors: Gal4-VP16 reporter | 310,000 tested, 3.5% active | AID 2546 | Potency, µM (top dose mostly 53.6 µM), for inactives: at the top dose activity, negative = inhibition, most hits filed as inhibitors | Drosophila S2 Gal4-VP16 UAS-luciferase, luminescence, 20 h;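 also: Gal4-VP16 expression switched on by copper sulfate through the metallothionein promoter; potency is read from the fitted curve at half-maximal effect; % is scaled to controls: 0 for no effect and ±100 for the full control effect; nearly all actives have a fitted effect of over 50% in size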
IL1B secr inh: inhibitors of inflammasome signaling (IL-1 beta secretion); THP-1 LPS/ATP IL-1B secretion, AlphaLISA, 16 h; stronger effect = lower value; activity change, % at 57.5 µM; 360,000 tested, 4.7% active; AID 743279; in the data active = activity change below about -50%; inconclusive = mostly about -30% to -49%; also: % is scaled to controls: 0 for no effect and ±100 for the full control effect
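Secreted IL-1B measured by AlphaLISA bead assay after 16 h compound exposure of THP-1 cells; compounds (final up to 57.5 uM) added 1 h before LPS (250 ng/mL) and ATP (1.25 mM) stimulation; lower signal means less secretion.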
Active calls of the source: *; ? = inconclusive; . = no result shown; ! = repeats disagree; [ ] = another dose, or the depositor's remark. Unless noted, calls follow the shape of the dose curve; as a rule, active = well fitted curve in the direction sought with a large enough effect; inconclusive = small, poorly fitted or top-dose-only effect, or another doubt; inactive = no such curve, though single readings can be large; an effect the other way counts as inactive or inconclusive.

SMILES	RORg inh	SW480 rerep	MCF10A rerep	Gal4-VP16 FLuc	IL1B secr inh
C=CC(=O)Oc1ccc(N2Cc3ccccc3C2=O)cc1	.	11.6µM*	?	.	-0.4
CSc1ccc(/C=C/C(=O)c2ccc(NC(C)=O)cc2)cc1	12.8%	?	?	-1.0%	?
Cc1ccc(-c2nn(-c3ccccc3)cc2C=C2C(=O)CC(C)(C)CC2=O)cc1	10.5%	-8.1%[9.22 µM]	?	-7.3%	-29.5
Nc1ccc2c3c(cccc13)C(=O)N(c1ccccc1)C2=O	1.5%	2.1%	-4.6%	-13.5%	6.8
COCCCNC(=S)NNC(=O)c1ccc(C(C)(C)C)cc1	-42.3%	-3.6%	1.1%	-20.2%	13.9
CCO[C@H]1O[C@@H]([C@H](COCc2ccccc2)OCc2ccccc2)[C@@H](OCc2ccccc2)[C@H]1O	31.7%[2.98 µM]	-2.4%[20.6 µM]	2.7%[20.6 µM]	-8.2%[17 µM]	.
COc1ccc(C(C#N)=C2C=CC(=NO)C(C)=C2Cl)cc1	.	?	9.3%	.	-82.1*
O=C1C2C(c3ccccc3)CC=CC2C(c2ccc3ccccc3c2)N1Cc1ccccc1 (stereo unspecified)	41.5%	.	.	1.7%	.
Cc1ccc(C)c(N2N=C(C(=O)OCc3nnc(-c4ccccc4Br)o3)CCC2=O)c1	.	.	.	.	12.1
Cn1c(CNc2cccc(C(F)(F)F)c2)n[nH]c1=S	?	-58.8%	2.5%	-3.5%	11.6
NC(=O)c1cccnc1Oc1ccc(Cl)cc1	1.4%	15.6%	-0.5%	8.3%	-2.5
Fc1ccc(-c2nc3cnccn3c2NC2CCCC2)cc1	15.6%	-11.4%	17.2%	6.1%	15.0
C[C@]12CC[C@H]3c4ccc(O)cc4CC[C@@H]3[C@H]1CC[C@@H]2OC(=O)CCC1CCCC1	-7.9%[10 µM]	7.5%	?	?	.
NC(c1csc(NC(=O)Nc2ccc(OC(F)(F)F)cc2)n1)C1CCCCC1 (stereo unspecified)	.	.	.	.	-111.8*
CCN1CCCC1CN(Cc1cc2ccc(C)cc2[nH]c1=O)C(=S)Nc1ccccc1OC (stereo unspecified)	-4.0%	?	?	-4.9%	-12.1
COc1ccc(Cc2nc3ccccc3n2CC(=O)N/N=C/c2ccc(C)cc2O)cc1OC	3.55µM*	?	0.1%	6.31µM*	26.8
CCN1C(=O)/C(=C/c2ccc(N3CCCC3)cc2)NC1=S	0.794µM*	10.2%	?	-86.3%	-67.4*
O=C1C2=C(S[C@@H]3O[C@H](CO)[C@@H](O)[C@H](O)[C@H]3O2)C(=O)c2ccccc21	-32.6%	.	.	-15.5%	.
O=C(Nc1ccc(S(=O)(=O)NC2=NCCCCC2)cc1)c1ccc([N+](=O)[O-])s1	.	13µM*	?	.	-57.0*
O=C(O)c1ccccc1-c1c2cc(Br)c(=O)c(Br)c-2oc2c(Br)c(O)c(Br)cc12	11.5%	-6.4%	-9.6%	?	.
Cn1cncc1C#Cc1ccc2c(=O)c3ccccc3oc2c1	.	-0.4%	-9.0%	.	?
CCN(c1ccccc1)S(=O)(=O)c1ccc(Cl)c(NC(=O)CN(C)Cc2cccc(F)c2)c1	.	20.2%	?	.	0.0
O=C(CS(=O)(=O)c1ccc(F)cc1)Nc1nnc(-c2cccs2)o1	.	-85.0%	-11.5%	.	3.2
COc1ccc(C(C#N)=C2C=C(Cl)C(=NO)C=C2Cl)cc1	.	.	.	.	-5.9
COc1ccc(N(C(=O)CNC(=O)c2ccco2)C(C(=O)NC2CCCCC2)c2ccncc2)cc1 (stereo unspecified)	-28.0%	-2.4%	-7.1%	-4.3%	-4.3
SMILES	RORg inh	SW480 rerep	MCF10A rerep	Gal4-VP16 FLuc	IL1B secr inh
Cc1nn(Cc2ccccc2)c(=O)c2nn(-c3ccc(Cl)cc3)c(C)c12	?	-21.7%	-5.9%	?	-70.2*
CNc1cnc(-c2ccc(F)c(F)c2F)cn1	.	.	.	.	13.5
CNC(=O)/C(C#N)=C\c1cc(C)n(-c2ccc(N3CCOCC3)cc2)c1C	-3.0%	1.4%	1.1%	1.2%	15.8
CCCCNC(=S)N/N=C/c1sccc1C	1.12µM*	0.3%	16.1%	-29.6%	-8.2
COc1ccc(OC)c(NC(=O)COC(=O)CCNc2ccccc2OC)c1	.	-0.5%	13.3%	.	1.5
Cc1ccc(-c2c(C(=O)N/N=C/c3ccco3)nnn2-c2nonc2N)cc1	6.31µM*	1.9%	-4.1%	?	0.8
CC(=O)Nc1ccc2ccccc2c1[N+](=O)[O-]	.	1.4%	0.9%	.	-3.1
CCC(C)(C)C1CCc2[nH]nc(C(=O)NCc3ccc(OC)cc3)c2C1 (stereo unspecified)	.	-4.2%	7.6%	.	0.0
Cc1ccc(CNC(=O)C2CCC(CNc3nc(=S)[nH]c4ccccc34)CC2)cc1 (stereo unspecified)	-36.5%	13.7%	23.1µM*	-2.9%	0.4
COc1ccc(N2CCN(C(=S)NC(=O)c3cccs3)CC2)c([N+](=O)[O-])c1	0.316µM*	0.3%	19.0%	1.41µM*	9.6
Cc1ccc(-c2[nH]c3ccccc3c2SCCN)cc1	-13.9%	-1.4%	0.4%	-7.2%	-65.1*
Cc1ccc2nc(-c3ccc(NS(=O)(=O)c4c(C)n(C)c(=O)n(C)c4=O)cc3)sc2c1	20.5%	20.6µM*	7.31µM*	?	-18.7
C=CCN(c1ccccc1OC)S(=O)(=O)c1cccc(C(=O)NCc2cccs2)c1	.	-1.5%	-1.0%	.	-13.7
CCOC(=O)C1CN(S(C)(=O)=O)c2cc(CC(=O)OC)ccc2O1 (stereo unspecified)	3.2%	2.2%	2.2%	-14.2%	-101.4*
COc1ccc(C(C[N+](=O)[O-])C2(c3ccc(OC)c(OC)c3)C(=O)c3ccccc3C2=O)cc1 (stereo unspecified)	?	3.26µM*	?	17.8µM*	-102.4*
CCC[C@@H](CN1CCC[C@H]1CN1C(N)=NC[C@@H]1Cc1ccccc1)N1C[C@@H](Cc2ccccc2)N(CCc2ccc(Cl)c(Cl)c2)C1=N	.	0.8%	-2.0%	.	-53.0*
N#C/C(=C/c1ccc(-c2ccc([N+](=O)[O-])cc2)o1)C(=O)Nc1nc(-c2cccs2)cs1	.	?	?	.	15.8
CC(NC(=O)c1ccc(F)cc1)C(=O)NC1=NCCS1 (stereo unspecified)	-23.1%	6.51µM*	3.2%	-9.4%	-2.6
S=c1[nH]nc(-c2ccccc2Br)n1Cc1ccccc1	4.47µM*	-1.4%	2.3%	6.31µM*	14.1
COc1ccc2c(c1)O[C@H](c1ccc3c(c1)OCO3)[C@@H](OC(=O)NS(=O)(=O)c1ccc(F)cc1)C2=O	-0.5%	.	.	6.8%	.
CCOC(=O)C1(C)CCCN(C(=O)c2ccc(OC)cc2OC)C1 (stereo unspecified)	.	.	.	.	5.5
CC(/C=C1\SC(=O)N(CC(=O)Nc2cccc(O)c2)C1=O)=C\c1ccccc1	25.5%	-5.1%	?	5.1%	-56.6*
Cc1nn(CCC(=O)NNC(=S)Nc2ccc(F)cc2)c(C)c1Br	0.891µM*	8.0%	5.9%	?	16.9
CCCc1nn(-c2ccccc2)c2c1C(c1cccs1)C(C#N)=C(N)O2 (stereo unspecified)	12.6µM*	-7.8%	-7.4%	1.4%	0.9
CCOc1cc(/C=N/N=C/c2ccc(O)c(OCC)c2)ccc1O	9.1%	-7.7%	8.7%	2.7%	34.7
CCC(CC)c1nn2c(N)c(/C=C3\C=Nc4ccccc43)c(=O)nc2s1	-21.9%	?	3.26µM*	1.8%	4.3
CC(C)=CCc1c(O)ccc(C(=O)Cc2ccccc2)c1O	32.6%	3.7%	20.6µM*	-17.4%	-0.2
C/C(=N\NC(=O)c1c(C)nc2ccccn12)c1ccc(C(C)(C)C)cc1	?	?	18.4µM*	-13.6%	-0.6
